Active and inactive are the calls of the source. Rule for the calls: active = hit-call score of the fitted dose curve at least 0.9, where 1 is the maximum; inactive = score below 0.9.

This passage reports outcome and AC50 results from PubChem BioAssay (EPA / NIEHS).

Read-out in the assay: Monocyte Chemoattractant Protein-1 (MCP1), CCL2 (gene 6347)
The assay is described as follows: BSK_SAg_MCP1: BioMAP Diversity Plus: SAg Assay for Monocyte Chemoattractant Protein-1 (MCP1) Biomarker Activity (AID 2283090). Conditions: primary human HUVEC with PBMC; actives raise or lower the signal. The procedure:
BSK_SAg is a cell-based, multiplexed-readout assay that uses umbilical vein endothelium and peripheral blood mononuclear cells, a human vascular primary cell co-culture, with measurements taken at 24 hours after chemical dosing in a 96-well plate.BSK_SAg_MCP1 is an assay component measured in the BSK_SAg assay. It measures MCP-1 antibody related to regulation of gene expression using ELISA technology.Data from the assay component BSK_SAg_MCP1 was analyzed into 1 assay endpoint. This assay endpoint, BSK_SAg_MCP1, was analyzed with bidirectional fitting relative to DMSO as the negative control and baseline of activity. Using a type of binding reporter, gain or loss-of-signal activity can be used to understand changes in the signaling as they relate to the gene CCL2. Furthermore, this assay endpoint can be referred to as a primary readout, because this assay has produced multiple assay endpoints where this one serves a signaling function. To generalize the intended target to other relatable targets, this assay endpoint is annotated to the cytokine intended target family, where the subfamily is chemotactic factor.
The levels of cell surface (or secreted, indicated by the prefix "s") biomarker endpoints were measured by ELISA. Overt cytotoxicity to cells in confluent adherent cultures (all systems other than the BT system) was assessed by measuring total protein levels using sulforhodamine B (SRB) staining in parallel cultures at the time of biomarker measurements, indicated as SRB endpoints. For proliferation assays for adherent cell types, individual cell types are cultured at sub-confluence and relative cell numbers quantified by SRB staining at time points optimized for each system (48 h: 3C and CASM3C systems; 72 h: BT and HDF3CGF systems; 96 h: SAg system). SRB was performed by staining cells with 0.1% SRB after fixation with 10% TCA and reading wells at 560 nm.Viability and proliferation of PBMC (T cells) was quantified by Alamar Blue reduction for the SAg and BT systems. For PBMC viability (referred to as PBMC Cytotoxicity within the assay endpoint names), cells were plated (75,000/well in a 96-well plate) and then chemical samples added for 1 h before addition of activators, SEB and TSST-1 (20 ng/mL final concentration each). Cells were incubated for 90 h. Then, Alamar Blue (20 uL/well) (Invitrogen, Cat DAL1100) was added for 6 h, and the plates were read with a fluorescence microplate reader at 546/580 nm (excitation/emission). For PBMC proliferation, cells were plated and activated as above but incubated for only 16 h prior to addition of Alamar Blue. Plates were read after 6 h.
Regarding `C=CCOC(=O)c1ccccc1C(=O)OCC=C`, the result was inactive. The same measure, in the same setting: to `Nc1ccccc1N` belongs “inactive”; to `O=c1[nH]cc(F)c(=O)[nH]1`, “inactive”.

On to `Cc1ccccc1Cl`, for which the result was inactive.

For `Cc1nc(C)nc(N2C[C@@H](C)N(c3ccnc([C@@H](C)O)n3)[C@@H](C)C2)n1`, the result was inactive. On the same count and under the same terms, then `CC1(C)NC(=O)NC1=O`, with “inactive”; and `Cc1ccc(C)c(O)c1C`, with “inactive”. Turning to `FC(F)(F)C(F)(F)C(F)(F)C(F)(F)C(F)(F)C(F)(F)CCI`, the result was inactive.

`O=C(N[C@@H](Cc1ccccc1)[C@@H](O)C(=O)N1C[C@@H](O)[C@@H](O)C1)c1cc2cc(Cl)ccc2[nH]1`: the outcome was inactive.

Regarding `CC(=O)Oc1ccccc1C(=O)O`, the outcome was inactive. For `CN[C@H]1CC[C@@H](c2ccc(Cl)c(Cl)c2)c2ccc(S(N)(=O)=O)cc21`, the half-maximal activity concentration (AC50) was 25.2 µM (active). Still for that read-out and setting: to `CC(C)(C)c1cc(O)c(C(C)(C)C)cc1O` belongs 5.94 µM (active). As to `CCCCCCCCCCO`, the outcome was inactive. Same read-out and setting: then `COc1cc(S(=O)(=O)O)c(C)cc1N=Nc1c(O)ccc2cc(S(=O)(=O)O)ccc12`, with “inactive”. `COc1cc(-c2nc(NC(=O)c3cc4cc(C)cc(C)c4n3CC(=O)O)sc2CCC2CCCCC2)c(OC)cc1Cl`: the AC50 was 2.78 µM (active). In the case of `CC1(C)CC(N=C=O)CC(C)(CN=C=O)C1` (stereo not given), the outcome was inactive. On to `CCCCC(CC)COC(=O)CC(C(=O)OCC(CC)CCCC)S(=O)(=O)O` (stereo not given), for which the AC50 is 33 µM (active). As to `Cc1oc(-c2ccccc2)nc1CCOc1cccc2c1ccn2CCC(=O)O`, the outcome was inactive. The same measure, in the same setting: then `Cc1nc(-c2ccc3c(c2)CCN(CCC2CCC(NC(=O)/C=C/c4ccc(F)cc4)CC2)CC3)no1` (stereo not given), with “inactive”; and `CCOC(=O)CCC(=O)OCC`, with “inactive”; and `Nc1ccc2c(c1)C(=O)c1ccccc1C2=O`, with “inactive”. The same measure, in the same setting: to `CCOc1ccc2c(c1)C(C)=CC(C)(C)N2` belongs “inactive”. The same measure, in the same setting: then `C[C@]12C=CC(=O)C=C1CC[C@@H]1[C@@H]2C(=O)C[C@@]2(C)[C@H]1CC[C@]2(O)C(=O)CO`, with “inactive”; and `CCCCCCC(=O)OCC`, with “inactive”. Turning to `CCCCCCCCCCCCCCCC`, the result was inactive. On the same count and under the same terms, then `Cc1ccc2ncccc2c1`, with “inactive”. Same read-out and setting: then `Cc1cccc(C)c1O`, with “inactive”. Still for that read-out and setting: then `CCCCOC(=O)CCCCCCCCC(=O)OCCCC`, with “inactive”; and `COC(=O)c1ccc(O)cc1`, with “inactive”. Turning to `C[Si]1(C)O[Si](C)(C)O[Si](C)(C)O[Si](C)(C)O1`, the result was inactive. Still for that read-out and setting: to `CNC(=O)[C@H]1O[C@@H](n2cnc3c(NCc4cc(Cl)ccc4OCc4cc(C)no4)ncnc32)[C@H](O)[C@@H]1N` belongs “inactive”. `NCCO`: the result was inactive. Take `CN1CCCC1=O`: the result was inactive. Same read-out and setting: then `CC(CO)OC(C)CO` (stereo not given) (tested in a mixture with another compound), with “inactive”; and `CC(=O)OC/C=C(\C)CCC=C(C)C`, with “inactive”. Consider `Clc1cc(Cl)c(Cl)cc1Cl`, for which the outcome was inactive.

`CCOC(=O)C(C)(C)Oc1ccc(Cl)cc1`: the outcome was inactive. On the same count and under the same terms, then `CCCCCCCCCCCC(=O)OC`, with “inactive”. Take `CCCCCCCCCCC`: the outcome was inactive.

In the case of `COc1ccc2c(c1)c(CC(=O)O)c(C)n2C(=O)c1ccc(Cl)cc1`, the result was inactive.

Broadly, the AC50 is the concentration at which the activity in the assay is half-maximal.
